IDE exosite inh = insulin-degrading enzyme (human) exo-site inhibition. P14735. purified IDE, FL-6b probe fluorescence polarization; stronger effect = lower value. z-score at 20 µM. actives 6.3% (n = 17,000). AID 1259349;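 active = z-score of -3 or lower, meaning strong loss of probe binding signal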;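 note: His-tagged human IDE residues 42-1019 made in E. coli with 30 nM FL-6b probe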
Target sequence (P14735 42-1019 limits assumed): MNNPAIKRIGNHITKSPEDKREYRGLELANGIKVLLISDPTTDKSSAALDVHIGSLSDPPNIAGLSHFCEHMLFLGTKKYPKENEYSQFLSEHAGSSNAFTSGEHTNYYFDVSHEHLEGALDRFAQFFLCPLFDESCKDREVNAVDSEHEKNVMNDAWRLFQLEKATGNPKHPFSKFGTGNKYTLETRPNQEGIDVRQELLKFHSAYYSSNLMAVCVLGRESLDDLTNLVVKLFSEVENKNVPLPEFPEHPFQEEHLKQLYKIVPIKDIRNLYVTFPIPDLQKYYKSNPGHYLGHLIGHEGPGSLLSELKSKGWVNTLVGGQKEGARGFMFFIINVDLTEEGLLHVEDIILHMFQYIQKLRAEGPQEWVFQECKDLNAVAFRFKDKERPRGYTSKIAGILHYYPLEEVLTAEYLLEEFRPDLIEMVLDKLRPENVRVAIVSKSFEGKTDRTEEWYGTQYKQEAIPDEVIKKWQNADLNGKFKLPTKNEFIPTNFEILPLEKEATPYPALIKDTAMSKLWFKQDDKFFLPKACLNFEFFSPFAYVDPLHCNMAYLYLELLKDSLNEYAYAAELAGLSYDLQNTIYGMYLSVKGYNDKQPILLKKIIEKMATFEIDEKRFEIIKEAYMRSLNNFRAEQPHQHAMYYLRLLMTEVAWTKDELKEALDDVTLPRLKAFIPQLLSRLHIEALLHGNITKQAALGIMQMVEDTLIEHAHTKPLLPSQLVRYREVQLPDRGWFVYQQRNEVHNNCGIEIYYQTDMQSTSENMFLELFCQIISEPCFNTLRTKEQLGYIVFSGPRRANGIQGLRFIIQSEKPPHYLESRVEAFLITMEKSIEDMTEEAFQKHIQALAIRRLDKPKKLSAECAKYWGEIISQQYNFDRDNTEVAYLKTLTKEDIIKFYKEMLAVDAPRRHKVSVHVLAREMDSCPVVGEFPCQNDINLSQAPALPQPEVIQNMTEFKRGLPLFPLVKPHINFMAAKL
Numbers stand for hits; – = inactive. This excerpt belongs to a sample that is enriched for hits.

SMILES	IDE exosite inh
CC(C)NC(=O)N1CCCCN2[C@@H](CO)[C@H](c3ccc(Br)cc3)[C@@H]2C1	–
CN(C)C(=O)c1ccc(-c2ccc([C@@H]3[C@@H](CO)N4C(=O)CN(C(=O)C5CCC5)C[C@H]34)cc2)cc1	–
O=C(CC1CC1)N1CC(=O)N2[C@H](CO)[C@@H](c3ccc(-c4ccccc4)cc3)[C@@H]2C1	-5.8
CC(=O)N1CC(=O)N2[C@@H](CO)[C@H](c3ccc(C#Cc4cccnc4)cc3)[C@@H]2C1	–
COc1ccc(C#Cc2ccc([C@H]3[C@H](CO)N4CCCCN(C)C[C@@H]34)cc2)cc1	–
O=C(Nc1ccccc1F)N1CCCCN2[C@H](C1)[C@H](c1ccc(C#Cc3ccccc3)cc1)[C@@H]2CO	–
COc1cccc(-c2ccc([C@H]3[C@@H](CO)N(C(=O)Cc4ccncc4)[C@H]3C#N)cc2)c1	-4.8
COc1ccccc1-c1ccccc1[C@@H]1[C@@H](CO)N(C(=O)CN(C)C)[C@H]1C#N	–
C[C@@H]1CN([C@H](C)CO)C(=O)c2cc(NC(=O)C3CCCCC3)ccc2O[C@H]1CN(C)Cc1ccc2c(c1)OCO2	–
COc1cccc(-c2ccc([C@H]3[C@@H](CO)N4CCCCN(C(=O)c5ccc(F)cc5)C[C@@H]34)cc2)c1	–
CCC(=O)N1CCCCN2[C@@H](CO)[C@@H](c3ccc(C#Cc4cccnc4)cc3)[C@@H]2C1	-3.1
O=C(c1ccncc1)N1CC(=O)N2[C@H](CO)[C@H](c3ccc(/C=C/c4ccccc4)cc3)[C@@H]2C1	-9.5
O=C(Nc1ccccc1)N1CCCCN2[C@@H](CO)[C@@H](c3ccc(-c4ccncc4)cc3)[C@@H]2C1	–
CN(C)C(=O)c1cccc(-c2ccccc2[C@@H]2[C@@H](C#N)N(C(=O)C3CCC3)[C@@H]2CO)c1	–
O=C(Cc1ccccn1)N1CC(=O)N2[C@H](CO)[C@@H](c3ccc(C#CC4CC4)cc3)[C@H]2C1	–
O=C(Nc1ccc(F)cc1)N1CC(=O)N2[C@H](CO)[C@H](c3ccc(C4=CCCC4)cc3)[C@H]2C1	–
COCC(=O)N1[C@H](C#N)[C@H](c2ccccc2-c2cccc(F)c2)[C@H]1CO	–
O=C(c1cccc(F)c1)N1CC(=O)N2[C@H](C1)[C@@H](c1ccc(-c3cccnc3)cc1)[C@@H]2CO	–
O=C1CN(S(=O)(=O)Cc2ccccc2)C[C@H]2[C@@H](c3ccc(C#Cc4ccc(F)cc4)cc3)[C@@H](CO)N12	–
O=C(c1cnccn1)N1CC(=O)N2[C@H](CO)[C@@H](c3ccc(-c4ccccc4)cc3)[C@H]2C1	–
O=C(c1ccncc1)N1CC(=O)N2[C@H](C1)[C@H](c1ccc(-c3cccnc3)cc1)[C@@H]2CO	–
COc1cccc(CN2[C@@H]3CNC[C@H]2[C@H]3c2ccc(-c3ccccc3OC)cc2)c1	-3.4
COc1ccccc1NC(=O)N1CCCCN2[C@H](CO)[C@H](c3ccc(C#Cc4ccccc4)cc3)[C@@H]2C1	–
O=C(Nc1ccccc1F)N1[C@@H]2CNC[C@H]1C2c1ccc(-c2ccncc2)cc1 (stereo partly specified)	–
CC(=O)N(CC(C)C)C[C@@H]1[C@H](c2ccc(C3=CCCC3)cc2)[C@H](CO)N1C(C)=O	–
SMILES	IDE exosite inh
Cc1noc(C)c1S(=O)(=O)Nc1ccc2c(c1)CC(=O)N([C@@H](C)CO)C[C@@H](C)[C@@H](CN(C)Cc1ccc(Oc3ccccc3)cc1)O2	–
CN1CCCCN2[C@H](C1)[C@H](c1ccc(-c3ccc(F)cc3)cc1)[C@@H]2CO	–
O=C(NC1CCCC1)N1CC(=O)N2[C@H](CO)[C@@H](c3ccc(/C=C/c4ccccc4)cc3)[C@@H]2C1	–
CCCC#Cc1cnc2c(c1)C(=O)N([C@H](C)CO)C[C@H](C)[C@@H](CN(C)C(=O)Nc1cc(F)ccc1F)O2	–
COCC(=O)N1[C@H](C#N)[C@H](c2ccccc2-c2ccc(C)cc2)[C@H]1CO	–
O=C(CN1CCOCC1)N1CCCCN2[C@H](C1)[C@H](c1ccc(C#Cc3ccccc3F)cc1)[C@@H]2CO	-6.1
CC(=O)NC[C@H]1[C@H](c2ccc(-c3ccccc3)cc2)[C@H](CO)N1C(=O)C1CCC1	–
CCC(=O)N1[C@H](CO)[C@@H](c2ccccc2-c2cccc(C)c2)[C@@H]1C#N	–
COc1ccc(-c2ccccc2[C@H]2[C@@H](CO)N(C(=O)C3CC3)[C@H]2C#N)cc1	–
CCCC#Cc1cnc2c(c1)C(=O)N([C@@H](C)CO)C[C@H](C)[C@H](CN(C)C(=O)Nc1cc(F)ccc1F)O2	–
C[C@@H]1CCCCO[C@@H](CN(C)Cc2ccc(C(=O)O)cc2)[C@H](C)CN([C@H](C)CO)C(=O)c2cc(N(C)C)ccc2O1	–
C/C=C/c1ccc(C2[C@H]3CNC[C@@H]2N3Cc2cc(OC)cc(OC)c2)cc1 (stereo partly specified)	–
CN(C)CC(=O)N1[C@H](C#N)[C@@H](c2ccccc2-c2ccccc2F)[C@@H]1CO	–
O=C(c1cccnc1)N1CC(=O)N2[C@H](C1)[C@H](c1ccc(-c3cccnc3)cc1)[C@@H]2CO	–
O=C(N[C@@H]1CC[C@@H](CCNS(=O)(=O)c2ccc(F)cc2)O[C@@H]1CO)C1CCC1	–
CCS(=O)(=O)N1CCCCN2[C@H](CO)[C@H](c3ccc(C#CC(C)(C)O)cc3)[C@H]2C1	–
Cc1ccccc1S(=O)(=O)N1CC(=O)N2[C@H](CO)[C@@H](c3ccc(C#CC4CC4)cc3)[C@@H]2C1	–
C/C=C/c1ccc([C@@H]2[C@H](CO)N3C(=O)CN(C(=O)c4ccncc4)C[C@@H]23)cc1	–
O=C(CC1CC1)N1CC(=O)N2[C@H](CO)[C@@H](c3ccc(/C=C/c4ccccc4)cc3)[C@@H]2C1	–
O=C(c1cnccn1)N1CC(=O)N2[C@@H](CO)[C@H](c3ccc(C#CCC4CCCC4)cc3)[C@@H]2C1	–
Cc1cccc(S(=O)(=O)N2CCCCN3[C@@H](CO)[C@@H](c4ccc(-c5cccnc5)cc4)[C@@H]3C2)c1	-3.3
Cc1ccccc1-c1ccc([C@@H]2[C@@H](CO)N3CCCCN(S(=O)(=O)Cc4ccccc4)C[C@H]23)cc1	–
COc1cccc(-c2ccc([C@H]3[C@H]4CN(C(=O)c5ccc6c(c5)OCO6)CCCCN4[C@H]3CO)cc2)c1	–
CC(C)C#Cc1ccc([C@@H]2[C@@H](CO)N3C(=O)CN(C(=O)NC4CCCC4)C[C@@H]23)cc1	–
O=C(c1ccncc1)N1CC(=O)N2[C@H](C1)[C@@H](c1ccc(/C=C/c3ccccc3)cc1)[C@@H]2CO	-6
SMILES	IDE exosite inh
O=C(c1ccc(F)cc1)N1CC(=O)N2[C@H](CO)[C@H](c3ccc(C#CC4CCCCC4)cc3)[C@@H]2C1	–
O=C(Cc1ccccn1)N1CC(=O)N2[C@@H](CO)[C@@H](c3ccc(C#CC4CC4)cc3)[C@@H]2C1	–
O=C(Nc1ccccc1)N1CCCCN2[C@H](C1)[C@H](c1ccc(C#Cc3cccnc3)cc1)[C@@H]2CO	–
CCCC(=O)Nc1ccc2c(c1)C(=O)N(C)[C@H]1CC[C@@H](CC(=O)N3CCCCC3)O[C@H]1CO2	–
Cc1cccc(-c2ccc([C@H]3[C@@H](CO)N4C(=O)CN(C(=O)Cc5ccccn5)C[C@@H]34)cc2)c1	-10.6
N#Cc1ccc(-c2ccc([C@@H]3[C@@H](CO)N4C(=O)CN(C(=O)C5CCCCC5)C[C@H]34)cc2)cc1	–
O=C(NCC[C@@H]1CC[C@@H](NC(=O)c2ccncc2)[C@@H](CO)O1)Nc1ccc(Cl)cc1	–
C[C@@H]1CN([C@@H](C)CO)C(=O)c2cc(NC(=O)CCC(F)(F)F)ccc2O[C@@H](C)CCCCO[C@@H]1CN(C)C(=O)c1ccncc1	–
